Values without a mark were called inactive. Activity calls are given as the source filed them. Cut-off read from the data, not from the text of the source, unless noted: active = inhibition above about 25%; inactive = the rest.
Legend:
[1] = target: Nuclear receptor coactivator 1 (Homo sapiens) (UniProt Q15788); assay: SRC1 coactivator transcriptional activity inhibitors, confirmation, cell-based, luminescence, quadruplicate (AID 588820;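 active = mean inhibition above 46.68%, the untreated control wells mean plus 3 SD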;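 note: 0% = DMSO wells and 100% = gossypol 36 µM treated wells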); details: HEK293 GAL4-SRC1 luciferase reporter, at 3.6 µM, stronger effect = higher value
Chain of Nuclear receptor coactivator 1 (Homo sapiens) (Q15788 whole entry, looked up, the tested form may be a part): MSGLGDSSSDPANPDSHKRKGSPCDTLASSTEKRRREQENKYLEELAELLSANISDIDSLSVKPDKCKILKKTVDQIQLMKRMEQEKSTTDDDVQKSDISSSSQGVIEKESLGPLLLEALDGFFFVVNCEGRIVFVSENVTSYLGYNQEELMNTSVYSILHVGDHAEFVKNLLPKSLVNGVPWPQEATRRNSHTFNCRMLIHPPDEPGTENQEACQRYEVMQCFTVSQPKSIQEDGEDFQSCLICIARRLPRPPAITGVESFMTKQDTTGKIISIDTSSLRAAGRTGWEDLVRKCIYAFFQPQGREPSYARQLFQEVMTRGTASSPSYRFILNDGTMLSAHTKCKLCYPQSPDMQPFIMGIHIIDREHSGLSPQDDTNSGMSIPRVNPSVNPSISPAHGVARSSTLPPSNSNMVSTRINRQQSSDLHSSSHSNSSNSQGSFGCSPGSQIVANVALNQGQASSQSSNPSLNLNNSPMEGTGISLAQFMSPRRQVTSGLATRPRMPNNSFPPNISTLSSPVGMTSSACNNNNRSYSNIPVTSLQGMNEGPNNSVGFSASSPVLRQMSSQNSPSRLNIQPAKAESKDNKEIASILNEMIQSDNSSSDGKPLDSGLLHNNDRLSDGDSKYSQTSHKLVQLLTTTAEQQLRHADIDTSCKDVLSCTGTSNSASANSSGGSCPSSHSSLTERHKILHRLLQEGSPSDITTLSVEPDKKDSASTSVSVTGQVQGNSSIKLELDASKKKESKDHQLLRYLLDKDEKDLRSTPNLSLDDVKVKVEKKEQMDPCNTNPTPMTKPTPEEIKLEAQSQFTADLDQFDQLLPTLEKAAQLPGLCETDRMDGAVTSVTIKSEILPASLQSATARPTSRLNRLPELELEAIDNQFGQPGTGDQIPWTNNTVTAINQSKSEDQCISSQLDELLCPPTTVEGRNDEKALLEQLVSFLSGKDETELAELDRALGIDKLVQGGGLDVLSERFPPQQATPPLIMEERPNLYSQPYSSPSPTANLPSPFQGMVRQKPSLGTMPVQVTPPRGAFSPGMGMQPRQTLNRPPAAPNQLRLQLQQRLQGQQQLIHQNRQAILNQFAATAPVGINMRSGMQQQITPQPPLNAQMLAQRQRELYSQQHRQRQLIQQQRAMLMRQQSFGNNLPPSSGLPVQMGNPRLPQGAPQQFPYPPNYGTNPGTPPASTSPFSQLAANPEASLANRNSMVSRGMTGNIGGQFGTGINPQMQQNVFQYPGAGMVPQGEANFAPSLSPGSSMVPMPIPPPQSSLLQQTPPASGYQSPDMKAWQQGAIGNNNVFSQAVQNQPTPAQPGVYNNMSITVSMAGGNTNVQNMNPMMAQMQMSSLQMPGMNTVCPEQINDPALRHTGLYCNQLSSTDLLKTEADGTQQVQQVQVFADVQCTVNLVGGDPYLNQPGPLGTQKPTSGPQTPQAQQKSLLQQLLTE

[2] = VP16 transactivation inhibitors, counter-screen for SRC1 inhibitor project, cell-based, luminescence, high throughput (AID 588824); details: cell-based VP16 transactivation luciferase luminescence; at 3.6 µM; stronger effect = higher value

CC1=C(C(=O)OCc2ccccc2)C(c2ccsc2)C(C#N)=C(N)O1 (stereo unspecified)
inhibition [1]: -1.74%
inhibition [2]: 3.63%

COC(=O)c1sc2cnccc2c1N
inhibition [1]: 21.5%
inhibition [2]: 4.54%

Cc1cc(CSc2ccccc2)ccc1NC(=O)c1ccc(CN2CCOCC2)cc1
inhibition [1]: -33.7%
inhibition [2]: 33.4% (active)

CCc1ccc(CNC(=O)C2CCCN(S(=O)(=O)N(CC)c3ccccc3)C2)cc1 (stereo unspecified)
inhibition [1]: -39.2%
inhibition [2]: -3.99%

COc1ccc(CCC(=O)Nc2ccc(Cl)c(S(=O)(=O)N3CCCC3)c2)cc1
inhibition [1]: 12.1%
inhibition [2]: 27.8% (active)

CN(C)S(=O)(=O)c1ccc(Cl)c(NC(=O)CN2C(=O)NC(C)(C3CC3)C2=O)c1 (stereo unspecified)
inhibition [1]: -2.39%
inhibition [2]: -2.88%

Cc1csc(-c2cc(C(=O)NCc3cc(C(F)(F)F)cc(C(F)(F)F)c3)n[nH]2)c1
inhibition [1]: 20.5%
inhibition [2]: 47.2% (active)

CCCCCCCCNc1ncnc2[nH]ncc12
inhibition [1]: -9.61%
inhibition [2]: 19.6%

O=S(=O)(NCC1CN(S(=O)(=O)c2c(F)cccc2F)C1)c1ccc2c(c1)OCCO2
inhibition [1]: 2.79%
inhibition [2]: 17.9%

Cc1ccc(NNC(=O)C(=O)N2CCCCC2)cc1
inhibition [1]: -16.9%
inhibition [2]: 11.6%

CCCCCN(C(=O)CCC(=O)OCC(=O)N(CC#N)c1ccccc1)c1c(N)n(CCCC)c(=O)[nH]c1=O
inhibition [1]: -5.77%
inhibition [2]: 1.44%

COc1ccc(NC(=O)CCn2c(=S)[nH]c3ccccc3c2=O)cc1
inhibition [1]: 2.22%
inhibition [2]: 0.97%

CSc1nccc(Oc2cncc(Cl)c2)n1
inhibition [1]: 8.08%
inhibition [2]: 5.07%

CCOc1ccc(CSC(=N)N)cc1Cl
inhibition [1]: -21.1%
inhibition [2]: 9.52%

CC(C)(C)c1cc(C(=O)C[n+]2ccc(C(=O)NCCCO)cc2)cc(C(C)(C)C)c1O
inhibition [1]: -6.91%
inhibition [2]: -12.9%

Cc1cccc(Oc2ncnc(N)c2[N+](=O)[O-])c1C
inhibition [1]: -14.1%
inhibition [2]: 5.89%

Cc1c(C(=O)NN)nn(-c2ccc(Cl)cc2)c(=O)c1C#N
inhibition [1]: -10.1%
inhibition [2]: 5.25%

COc1ccccc1CCNC(=O)CCn1c(=O)c2cccn2c2ccc(F)cc21
inhibition [1]: -9.66%
inhibition [2]: -15.2%

FC(F)(F)c1cccc(Oc2ccc3c(C(F)(F)F)cc(C(F)(F)F)nc3n2)c1
inhibition [1]: -2.81%
inhibition [2]: -6.43%

COc1ccc(C(=O)n2cc(C(=O)c3cc(C)ccc3O)cn2)cc1OC
inhibition [1]: -3.44%
inhibition [2]: -0.92%

COc1ccc(C(=O)N2CCN(c3ccc(NC(=O)c4cccs4)cc3)CC2)cc1
inhibition [1]: 2.7%
inhibition [2]: -1.25%

CCc1nc(Nc2ccncc2)c2oc3ccccc3c2n1
inhibition [1]: 12.3%
inhibition [2]: 12%

O=c1[nH]cnc2sc3c(c12)CCCC3
inhibition [1]: 10.8%
inhibition [2]: 11.2%

CCOc1ncccc1C(=O)NC(C)CCc1ccccc1 (stereo unspecified)
inhibition [1]: 0.01%
inhibition [2]: -0.39%

Cc1ccc(Cc2c(-c3ccco3)nc3c4ccccc4ccn23)cc1
inhibition [1]: -81.9%
inhibition [2]: -34.6%

CC(=O)N/C(=N/c1nc(C)cc(C)n1)Nc1cccc(C)c1C
inhibition [1]: -0.27%
inhibition [2]: -6.32%

Cc1ccc(S(=O)(=O)NCc2ccc3c(c2)OCO3)cc1C
inhibition [1]: -20.8%
inhibition [2]: 1.6%

O=C(Cc1cccs1)N(CC1CCCO1)C1(C(=O)NC2CCCCC2)CCCCC1 (stereo unspecified)
inhibition [1]: 7.13%
inhibition [2]: 14.9%

COc1ccc(C(=O)Nc2ccc(Cl)c(S(=O)(=O)N3CCOCC3)c2)cc1
inhibition [1]: -18.1%
inhibition [2]: 1.15%

CCCN(CCC)CCCNC(=O)c1cn(C)c2ccc(S(=O)(=O)N(C)C3CCCCC3)cc2c1=O
inhibition [1]: -13.7%
inhibition [2]: -9.68%

Cc1cc(C)c(Nc2cc(S(=O)(=O)O)c(N)c3c2C(=O)c2ccccc2C3=O)c(C)c1
inhibition [1]: 9.3%
inhibition [2]: 8.52%

COc1cc2c3c([nH]c2cc1F)C(=O)NCC3
inhibition [1]: 19.2%
inhibition [2]: 14.9%

COc1ccc(CN2CCN(C(=O)c3cc(-c4cccnc4)nc4ccc(Cl)cc34)CC2)c(OC)c1OC
inhibition [1]: -29.8%
inhibition [2]: -6.25%
